HBB splice mod: hemoglobin beta splicing modulation; HBB splicing reporter cell assay, activation; EGFP reporter with mutant IVS2-654 intron; response scale: normalised to 500 nM splice-correcting PNA; Potency, µM (doses to about 46.1 µM), without a hit: top-dose activation, actives largely listed as activators; actives 0.06% (n = 65,000); further: potency means the concentration at half of the fitted maximal effect; 0% is about no effect
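Compounds were applied for 2 days to HeLa EGFP-654 cells, 500/well in Optimem with 2% FCS. The reporter's EGFP is disrupted by mis-splicing of beta-globin intron IVS2-654. Readout: summed well GFP fluorescence from 488 nm laser scanning; reference was 500 nM antisense […] 654 PNA.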
UbGFP stabilizer: proteasome inhibitors stabilizing ubiquitin-GFP reporter. 67,000 tested, under 10 active. AID 526. Potency, µM (doses to about 45.9 µM), for inactives: at the highest dose activation (GFP accumulation), hits mostly activators. Ubiquitin-GFP reporter cells, proteasome inhibition, GFP fluorescence; response scale: untreated = 0%, 10 µM MG-132 = 100%; active means well fitted activation curve with a large enough effect, not every such curve was filed as active; inconclusive means small, poorly fitted or top-dose-only effect, or another doubt; inactive means no such curve, though single readings can be large or run the other way; further: potency means the concentration at half of the fitted maximal effect
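Reporter cells (U2OS, ubiquitin-G76V-GFP fusion) are plated overnight, then treated 4 hr at 37 °C with compound titrations from 46 uM down to 2.9 nM. Activity is scaled against untreated cells and 10 uM MG-132.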
PK Bst: pyruvate kinase (B. stearothermophilus) modulation; purified pyruvate kinase, luminescence ATP production; ribose 5-phosphate activator present at AC10; Potency, µM; actives 1.2% (n = 51,000); AID 361; in the data active means potency below about 11 µM; inconclusive means mostly about 12 µM to 25 µM;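 the screen sought inhibitors and activators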;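 further: potency means the concentration at half of the fitted maximal effect; scaled between full activation by ribose 5 phosphate and full inhibition by luteolin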
USP2a inh: USP2a (human) protease inhibition | USP2a enzymatic assay, qHTS inhibition | Potency, µM (series often up to 38.3 µM), for the others: at the top dose activity change, negative = inhibition, most hits filed as inhibitors | actives 0.1% (n = 60,000) | AID 927; further: potency means the concentration at half of the fitted maximal effect; nearly all actives have a fitted effect of over 60% in size
Target sequence (O75604 whole entry, looked up): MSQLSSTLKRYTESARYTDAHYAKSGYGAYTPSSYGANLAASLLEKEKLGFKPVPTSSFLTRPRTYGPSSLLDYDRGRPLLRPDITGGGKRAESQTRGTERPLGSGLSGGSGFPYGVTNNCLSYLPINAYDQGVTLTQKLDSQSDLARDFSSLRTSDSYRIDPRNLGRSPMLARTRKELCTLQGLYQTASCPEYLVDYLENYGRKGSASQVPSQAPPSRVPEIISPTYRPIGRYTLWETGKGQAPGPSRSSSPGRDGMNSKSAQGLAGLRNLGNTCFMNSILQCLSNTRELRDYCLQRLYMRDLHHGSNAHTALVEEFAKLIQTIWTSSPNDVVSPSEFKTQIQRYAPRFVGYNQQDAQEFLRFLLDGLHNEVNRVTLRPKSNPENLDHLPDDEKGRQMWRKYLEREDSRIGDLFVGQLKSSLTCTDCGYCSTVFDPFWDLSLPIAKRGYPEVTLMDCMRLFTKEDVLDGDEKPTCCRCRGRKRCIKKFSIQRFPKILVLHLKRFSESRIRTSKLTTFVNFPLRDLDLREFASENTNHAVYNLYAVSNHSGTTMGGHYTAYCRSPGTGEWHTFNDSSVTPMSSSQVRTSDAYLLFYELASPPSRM
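20 nM USP2 core + cpd, 30 min RT; add 20 nM Ub-PLA2/20 uM NBD C6-HPC; read Ex460/Em535 at 0 h and 2.5 h. Normalized to NEM; qHTS curve fit/classification.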
Hsp90 Hop PPI: changes Hsp90-Hop TPR2A binding signal, up or down. AlphaScreen TPR2A-His6 binding biotin-Hsp90 C-terminal peptide. Potency, µM (highest dose often 57 µM), for inactives: top-dose activity change, negative = inhibition. actives 0.44% (n = 71,000). AID 595; active means well fitted curve in either direction with a large enough effect; inconclusive means small, poorly fitted or top-dose-only effect, or another doubt; further: potency means the concentration at half of the fitted maximal effect; on the % scale 0 is the no-effect control and ±100 the full control effect
GFP derepression: epigenetic modulators derepressing GFP locus in mouse cells | Potency, µM (doses to about 46.1 µM), without a hit: at the highest dose GFP derepression (activation) | actives 0.09% (n = 68,000) | AID 597 | mouse C127i GFP locus derepression, cytometry, 30 h; further: % of control where 0% means no effect
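Derepression screen: silenced CMV-GFP reporter in murine C127i cells, 30 h compound incubation at 37 C, washed cells imaged by laser-scanning cytometer to enumerate GFP-expressing objects of 20 to 120 um.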
Numbers without * were called inactive; ? = inconclusive; . = not tested or not shown; [ ] = dose if it differs, or a comment. An excerpt weighted towards active compounds, which were near 1.3% of everything screened. Unless noted, the call rests on the fitted dose curve; in most records, active means well fitted curve in the direction sought with a large enough effect; inconclusive means small, poorly fitted or top-dose-only effect, or another doubt; inactive means no such curve, though single readings can be large; an effect the other way counts as inactive or inconclusive.

SMILES | HBB splice mod | UbGFP stabilizer | PK Bst | USP2a inh | Hsp90 Hop PPI | GFP derepression
COc1ccc(-c2nn3c(-c4ccccc4)nnc3s2)cc1 | 3%[57.5 µM] | -2% | 3.4* | ? | 1% | 0%
CC(=O)O[C@H]1CC[C@@]2(C)[C@@H](CC[C@@]3(C)[C@H]2C(=O)C=C2[C@H]4C[C@](C)(C(=O)OCCN5CCCCC5)CC[C@]4(C)CC[C@@]23C)C1(C)C | . | 1% | . | . | -4% | 0%[9.22 µM]
Clc1ccc(-c2nnc(NC3=NCCCCC3)o2)cc1 | 1%[57.5 µM] | -6% | 6.4* | 6% | -4% | 4%
CN=c1scc(C)n1/N=C/c1ccc(O)cc1 | 0%[57.5 µM] | 3% | 6.8* | 4% | -16% | 2%
O=C1c2ccccc2C(=O)c2c1ccc(N1C(=O)c3ccccc3C1=O)c2-c1c(N2C(=O)c3ccccc3C2=O)ccc2c1C(=O)c1ccccc1C2=O | -1%[9.22 µM] | -1%[9.17 µM] | . | . | -1%[11 µM] | 2%[9.22 µM]
NC[C@@H]1O[C@@H](O[C@H]2[C@@H](O)[C@H](O[C@@H]3[C@H](O)[C@H](N)C[C@H](N)[C@H]3O[C@@H]3O[C@@H](CO)[C@H](O)[C@H](O)[C@@H]3N)O[C@H]2CO)[C@H](N)[C@H](O)[C@@H]1O | 1% | -2% | . | 3% | -2% | 0%
Cc1cc2nc(-c3ccc(SCC(=O)N4CCOCC4)nc3)[nH]c2cc1C | . | 2% | 2.1* | 37% | -4% | -3%
O=C(CC(c1ccco1)S(=O)(=O)c1ccccc1)c1ccc(F)cc1 (stereo not given) | . | . | . | . | . | 3.2µM*
O=C(Nc1nsc(-c2ccccc2)n1)c1cccs1 | -1% | 9% | 7.8* | 14% | -3% | 2%
O=C(c1ccco1)[C@@H]1[C@@H]2C(=O)N(c3ccc(Br)cc3)C(=O)[C@@H]2C2c3ccccc3C=CN21 (stereo not given in full) | 0%[0.369 µM] | . | 7.2* | 34% | -17% | 13%
O=C(O)c1cc2c(cc1S(=O)(=O)O)[C@H]1[C@@H]([C@H]3[C@H]2[C@@]2(Cl)C(Cl)=C(Cl)[C@]3(Cl)C2(Cl)Cl)[C@]2(Cl)C(Cl)=C(Cl)[C@@]1(Cl)C2(Cl)Cl | -2%[9.22 µM] | -4%[9.17 µM] | . | . | -3%[11 µM] | -2%[9.22 µM]
O=C1OCCC1Sc1nnc(-c2ccccc2)o1 (stereo not given) | 0%[57.5 µM] | -1% | 8.8* | 0% | 6% | -1%
CC(C)(C)n1ncc2c(=O)n(CC(=O)c3ccc(Cl)cc3)cnc21 | 2% | 1% | . | 20% | 4% | 0%
CC1(C(=O)CSc2nc3ccccc3s2)CCC(=O)O1 (stereo not given) | . | . | 10* | . | . | -3%[20.6 µM]
Cc1ccc(-c2nc3c(=O)n(C)c4ccccc4c3o2)cc1 | -2% | 1% | 0.17* | 11% | 4% | 3%
CCOC(=O)c1csc(Nc2nc3ccc(F)cc3s2)n1 | 2% | -2% | 1.2* | 27% | -1% | ?
CCOc1cccc2cc(-c3cn4cc(C)ccc4n3)c(=O)oc12 | -3% | -9% | 1.2* | 0% | 6% | 2%
NCCNCCNCCNCCN | 0% | . | . | . | 5µM* | .
CCCCC(=O)N(CCOC)c1nnc(-c2ccc(OC)cc2)s1 | . | 0% | >57 | 2µM* | -1% | 2%
CCNc1nc(-c2ccc(Cl)cc2)cs1 | 0%[57.5 µM] | -4% | 10* | -1% | -3% | 0%
Cc1ccccc1CNc1ncnc2c1ncn2[C@@H]1O[C@@H](CO)[C@H](O)[C@@H]1O | 1% | -2% | . | 3% | -1% | 2%
COc1ccc2nc(NC(=O)c3cccc(OCc4c(C)noc4C)c3)sc2c1 | -3% | 0% | 6* | 13% | 11% | -2%
O=C(Nc1ccncc1)C1COc2ccccc2O1 (stereo not given) | 2% | -2% | >57 | -8% | -1% | -4%
CCCCn1nc(NC(=O)c2cccs2)c2cc3cc(OC)ccc3nc21 | -1%[0.369 µM] | 1% | . | 20% | 20µM* | 4%
CC(=O)OC[C@@H]1O[C@H](C/C=N\OCC[C@H]2C=C[C@H](OC(C)=O)[C@@H](COC(C)=O)O2)C=C[C@@H]1OC(C)=O | 2%[9.22 µM] | . | . | . | . | .
Clc1ccc(-c2nnc(-c3ccccc3)o2)c(Cl)c1 | -1% | -3% | 2.5* | -6% | ? | 0%
COc1ccc(OC)c([C@H]2Nc3ccccc3NC3=C2C(=O)CC(C)(C)C3)c1Br | . | -4% | . | . | -8% | 0%[9.22 µM]
NNC(=O)CCSc1ccccc1 | 2%[9.22 µM] | 1%[9.17 µM] | . | . | -3%[11 µM] | 7%[9.22 µM]
